Rows were chosen to be rich in hits. Some 11% of all compounds tested hit in one or more screens of this group.
L3MBTL1 block: qHTS Assay for the Inhibitors of L3MBTL1; AlphaScreen L3MBTL1–H3K9me1 peptide binding; Potency, µM (titrated, usually from 57.1 µM), for the others: at the highest dose activity, negative = inhibition, usual class: inhibitors; 0.66% of 230,000 active; further: on the % scale 0 is the no-effect control and ±100 the full control effect; nearly all actives have a fitted effect of over 60% in size
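Read-out is AlphaScreen signal from streptavidin donor and nickel chelate acceptor beads (10 ug/mL final each) bridging L3MBTL1 (50 nM) and biotinylated K9-monomethylated H3(1-15) peptide (75 nM), after 30 min compound exposure at room temperature.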
HP1b binding inh: HTS for Inhibitors of HP1-beta Chromodomain Interactions with Methylated Histone Tails; Chromobox protein homolog 1 (Homo sapiens), P83916; AlphaScreen HP1-beta / biotin-H3K9me3 peptide binding; Potency, µM (doses to about 114 µM), for the others: at the top dose activity change, negative = inhibition, usual class: inhibitors; 0.56% of 390,000 active; AID 540317, 2011; further: nearly all actives have a fitted effect of over 70% in size
Target sequence (P83916 whole entry, looked up): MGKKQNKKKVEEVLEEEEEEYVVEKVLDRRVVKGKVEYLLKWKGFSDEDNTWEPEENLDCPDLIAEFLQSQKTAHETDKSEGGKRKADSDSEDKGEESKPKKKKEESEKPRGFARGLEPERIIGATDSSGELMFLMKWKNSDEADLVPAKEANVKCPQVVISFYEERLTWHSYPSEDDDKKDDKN
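Compound inhibition of the preformed complex between 50 nM HP1-beta and 50 nM biotinylated H3K9me3 peptide was read by AlphaScreen. Buffer was PBS pH 7.4 with 0.01% Tween-20. Incubations ran 30 min at room temperature, with 10 ug/mL donor/acceptor beads.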
G9a inh: qHTS Assay for Inhibitors of Histone Lysine Methyltransferase G9a; Histone-lysine N-methyltransferase EHMT2 (Homo sapiens), Q96KQ7; 8.8% of 350,000 active; G9a H3K9 monomethylation, AlphaScreen, 2 h; Potency, µM (top dose mostly 102 µM), for inactives: at the top dose activity, negative = inhibition, usual class: inhibitors; AID 504332, 2011; further: on the % scale 0 is the no-effect control and ±100 the full control effect; nearly all actives have a fitted effect of over 75% in size
Target sequence (Q96KQ7 913-1193 limits assumed): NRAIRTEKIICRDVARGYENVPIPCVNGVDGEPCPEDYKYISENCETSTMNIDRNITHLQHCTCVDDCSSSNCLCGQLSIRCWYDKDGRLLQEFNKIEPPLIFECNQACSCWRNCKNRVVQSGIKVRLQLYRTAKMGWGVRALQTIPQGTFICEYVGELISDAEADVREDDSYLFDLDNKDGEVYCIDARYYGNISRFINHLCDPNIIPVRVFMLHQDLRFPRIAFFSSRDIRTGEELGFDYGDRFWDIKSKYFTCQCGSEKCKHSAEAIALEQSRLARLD
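Readings reflect AlphaScreen signal from monomethyl-H3K9 antibody detection. HMT at 20 nM; substrate b-H3K9 500 nM; cofactor SAM 20 uM; 2 h RT reaction; compounds tested as titrations in qHTS with 15 min preincubation.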
JMJD2A Tudor inh: qHTS Assay for Inhibitors of JMJD2A-Tudor Domain | Lysine-specific demethylase 4A (Homo sapiens), O75164 | AlphaScreen JMJD2A-Tudor / H3K4me3 peptide binding | Potency, µM (doses to about 114 µM), for the others: top-dose activity change, negative = inhibition, most hits filed as inhibitors | 4.4% of 390,000 active; further: on the % scale 0 is the no-effect control and ±100 the full control effect; nearly all actives have a fitted effect of over 50% in size
BAZ2B inh: qHTS Assay for Inhibitors of BAZ2B; AID 504333, 2011; Potency, µM (series often up to 114 µM), for inactives: at the highest dose activity change, negative = inhibition, actives largely listed as inhibitors; 4.4% of 360,000 active; AlphaScreen BAZ2B-H3K14Ac peptide displacement; further: on the % scale 0 is the no-effect control and ±100 the full control effect; nearly all actives have a fitted effect of over 60% in size
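AlphaScreen displacement of biotin-H3(5-23)K14Ac peptide (50 nM final) from BAZ2B (50 nM final) in PBS pH 7.4, 0.01% Tween-20; complex preformed 30 min RT, then compounds (top 110 uM) 30 min RT, beads 20 min dark.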
* hit, by the source's call; ? = inconclusive; . = no result shown; [ ] = dose if it differs, or a comment. The call rests on the fitted dose curve; in most records, active means well fitted inhibition curve with a large enough effect; inconclusive means small, poorly fitted or top-dose-only effect; inactive means no such curve, though single readings can be large or run the other way. Potency means the concentration at half of the fitted maximal effect.

SMILES	L3MBTL1 block	HP1b binding inh	G9a inh	JMJD2A Tudor inh	BAZ2B inh
COc1ccc(C)cc1S(=O)(=O)NCC(c1cccs1)S(=O)(=O)c1ccc(C)cc1 (stereo unspecified)	.	18.0%	2.8%[59 µM]	-14.6%	-10.8%
O=C(NCC1CCN(c2ccc(S(=O)(=O)N3CCOCC3)cc2)CC1)c1cccc(Cl)c1	.	10.8%	-17.6%	-16.6%	56.2µM*
C[n+]1ccc(/C=C/c2ccc(Br)cc2)cc1	1.6%	14.1%	?	-3.4%	56.2µM*
O=C(CN1CCN(CC(=O)Nc2ccccc2C(F)(F)F)CC1)Nc1ccccc1F	-6.4%	67.3%	31.6µM*	-9.4%	-2.2%
CCOC(=O)c1cc2c(=O)n3ccccc3nc2n(Cc2ccco2)c1=NC(=O)c1ccc(Br)cc1	.	7.4%	-4.0%[59 µM]	-24.2%	?
Clc1ccc(CSc2ccc(-c3ccco3)nn2)cc1	.	22.7%	-45.8%	4.3%	4.9%
O=C(O)COc1ccc(/C=N/NC(=O)c2ccc(-c3csc(Nc4ccc(Cl)cc4)n3)cc2)cc1	.	20µM*	-104.8%[59 µM]	8.91µM*	3.98µM*
Cc1ccc(CN(Cc2ccco2)C(=O)c2ccccc2Cl)o1	.	9.9%	-27.1%[59 µM]	-34.9%	?
Cc1[nH]c2ccccc2c1CCN(Cc1cccnc1)C(=S)Nc1cccc(F)c1	.	-8.4%	50.1µM*	?	.
N#Cc1c(Cl)nsc1NN	?	44.7µM*	7.08µM*	50.1µM*	14.1µM*
O=C(NCc1ccco1)C1(S(=O)(=O)c2ccccc2)CC=CC1	4.3%	30.3%	.	-16.2%	1.0%
O=C(O)c1ccc(CSc2nnc(COc3ccccc3)o2)cc1	.	3.4%	44.7µM*	-12.4%	6.9%
Cc1csc(CN(C)C(=O)CC2C(=O)NCCN2Cc2ccc(F)cc2Cl)n1 (stereo unspecified)	.	41.1%	22.4µM*	-2.7%	-17.1%
CCn1c(CSc2nc3ccccc3s2)nnc1SCC(=O)c1ccc2c(c1)OCCO2	-3.8%	28.7%	?	79.4µM*	3.1%
Nn1cnnc1SC1CCCCC1NS(=O)(=O)c1ccccc1 (stereo unspecified)	17.8%	6.5%	?	-20.6%	70.8µM*
COCCn1c(C)cc(C(=O)COc2cccnc2[N+](=O)[O-])c1C	.	10.7%	?	-28.3%	-30.7%
Cn1c(=O)n(C)c2cc([N+](=O)[O-])c(N3CCN(C(=O)c4ccccc4Cl)CC3)cc21	5.7%	11.2%	7.0%	-12.9%	50.1µM*
O=C(NC(=S)Nc1ccccc1C(=O)O)c1cncc(Br)c1	3.6%	?	2µM*	?	-7.0%
CCOc1ccc(CCNC(=O)c2cc(Nc3ccc(C)cc3C)nc3ccccc23)cc1OCC	.	47.5%	31.3%[59 µM]	-29.7%	.
COc1cc(OC)c(OC)cc1CN1CCc2nc(N3CCN(C)CC3)ncc2C1	.	21.2%	-1.7%[12.7 µM]	?	?
Cc1cc(C(=O)N/N=C/c2ccc(N(C)C)o2)cs1	.	3.3%	?	-18.8%	-25.6%
CC(C)CCNC(=O)c1onc(CSc2ccccn2)c1C(=O)NCCC(C)C	.	43.7%	.	35.5µM*	.
O=C(/C=C/c1cccnc1)c1cccc(O)c1	.	66.8%	35.5µM*	?	-23.9%
CCc1ccc(NC(=O)N2CC(C)Oc3ccc(C)cc32)cc1 (stereo unspecified)	.	30.2%	-32.0%[59 µM]	-28.9%	-9.7%
CCn1ccnc1CN(C)Cc1cn(-c2ccc(C)cc2)nc1-c1ccc(F)cc1	-8.6%	?	-16.4%[0.501 µM]	?	50.1µM*
SMILES	L3MBTL1 block	HP1b binding inh	G9a inh	JMJD2A Tudor inh	BAZ2B inh
N#Cc1nc(-c2ccco2)oc1N1CCN(c2cccc(Cl)c2)CC1	?	?	?	?	25.1µM*
COc1cc(C(=O)N2CCN(c3ccccn3)CC2)cc(OC)c1OC	-11.5%	28.3%	28.8%	1.4%	-2.9%
CCOC(=O)c1[nH]c2cc(OC)c(OC)cc2c1NC(=O)C(C)N1CCN(Cc2ccccc2)CC1 (stereo unspecified)	.	-14.6%	44.7µM*	-25.8%	?
O=C(N=C1SC2CS(=O)(=O)CC2N1c1ccc(Cl)cc1Cl)C1CCCO1 (stereo unspecified)	.	36.8%	3.1%	-3.4%	-6.8%
CN(C(=O)c1ccc(Br)o1)C1CCCCC1	.	13.4%	8.9%	-9.9%	-18.9%
C/C(=C\C(=O)c1ccc(C)o1)Nc1ccc(C(=O)O)cc1C	-11.5%	-9.4%	70.8µM*	28.2µM*	?
Cc1cccc(C(=O)Oc2csc(=S)n2C(=O)c2cccc(C)c2)c1	-7.5%	-30.3%	1.58µM*	?	?
Cc1ccc2[nH]c(=O)c(CN(Cc3ccc4c(c3)OCO4)Cc3nnnn3Cc3ccco3)cc2c1	-12.4%	1.4%	?	-32.1%	-24.6%
CCSC1(SCC)N=C(N)C2(C#N)C(c3ccc(F)cc3)C12C#N (stereo unspecified)	2.7%	44.0%	39.8µM*	-6.5%	-22.9%
CC(C)(C)C(=O)N1CCN(c2ccc(NC(=O)c3ccc([N+](=O)[O-])o3)cc2)CC1	.	10.4%	-16.3%[59 µM]	-16.8%	-8.1%
Cc1cnc(SCCc2ccncc2)nc1C	-7.9%	.	8.91µM*	.	4.0%
CCOc1cc(C2C(C(N)=O)=C(C)Nc3ncnn32)cc(Br)c1O (stereo unspecified)	.	23.7%[57 µM]	-6.4%[59 µM]	-11.5%	-12.3%
Cc1ccc(-c2nc3cnccn3c2Nc2c(C)cccc2C)o1	8.2%	?	44.7µM*	?	13.1%
CC1=C(C(=O)Nc2ccccc2)C(c2ccncc2)C(C#N)=C(SCC(=O)NC2CC2)N1 (stereo unspecified)	2.3%	65.2%	28.2µM*	-9.2%	0.4%
COC(=O)C1=C(C)N(Cc2ccccc2)C(=NCc2ccc(OC)cc2)N[C@H]1c1ccccc1	0.7%	-6.6%	.	?	?
CC(NO)C(C)(C)NO (stereo unspecified)	9.1%	?	?	39.8µM*	-28.3%
COCCNCC(=O)N1CCCCCC1	?	-29.5%	8.91µM*	3.55µM*	50.1µM*
O=C(CSc1nnc(-c2ccccn2)n1Cc1ccco1)Nc1ccc2c(c1)OCO2	-2.0%	7.3%	-0.3%[12.7 µM]	?	?
O=C(OCC(=O)N1CCc2ccccc21)c1ccc[nH]c1=O	0.7%	0.0%	-16.3%	14.1µM*	-10.1%
COC(=O)Cc1c(C)[nH]n(-c2cc(Cl)cc(Cl)c2)c1=O	.	14.2%	39.8µM*	-13.7%	?
CCOC(=O)c1cc2c(ccn2C)n1CC(=O)N(Cc1ccccc1)c1ccccc1	?	-45.6%	28.2µM*	25.1µM*	31.6µM*
COc1ccc(OCCn2nnc3sc4c(c3c2=O)CCCC4)cc1	.	3.0%	-2.7%[59 µM]	79.4µM*	50.1µM*
O=S(=O)(c1ccc2c(c1)OCCO2)N1CCN(S(=O)(=O)c2ccc(Br)cc2F)CC1	.	.	.	-15.8%	.
O=C(Cc1ccccc1)Nc1sc2c(c1C(=O)Nc1cccc(Cl)c1)CCCC2	.	.	.	-9.6%	.
COCCN=C1Sc2nc3c(C)cccc3cc2CN1Cc1ccco1	-7.5%	-21.1%	11.3%[2.33 µM]	?	-8.8%
O=P(O)(O)C(O)(Cn1ccnc1)P(=O)(O)O	.	.	20.1%[59 µM]	.	.
